# Source: PubChem BioAssay
# This excerpt belongs to a sample that is enriched for hits.
# Dicer inh: blocks human Dicer maturation of pre-miR-21 | AID 1347074 | z-score at 25 µM | cat-ELCCA pre-miR-21 Dicer processing, chemiluminescence; hits give high values | Q9UPY3 | 47,000 tested, 6% active; in the data active = z-score above about 3, passing the limit was not always enough;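 also: plate controls were vehicle for no effect and no enzyme for full effect; higher signal means more uncleaved substrate so more Dicer inhibition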
# * hit, by the source's call; ! = not active in a repeat.
SMILES,Dicer inh
COc1ccc(Br)cc1/C=C(\C#N)C(N)=O,1.1
CCC/C(O)=c1\c(=O)nc2ccc(Cl)c3c2=c1c1ccccc1c3=O,-0.45
CCCCn1c2ccccc2c2ccccc21,0.42
Cc1ccccc1C1CC(=O)Nc2nc(N)[nH]c(=O)c21 (centres undefined),-1.5
COC(=O)c1sc(SCCOC(=O)Nc2ccccc2)c2c1CC(C)(C)CC2=O,-0.91
Cc1ccc2c(c1)NC(c1ccc(N(C)C)cc1)O2 (centres undefined),0.72
CCOC(=O)c1sc(-c2ccccc2)nc1OC,1.7
CS(=O)(=NS(=O)(=O)c1cc(Cl)sc1Cl)c1ccc(OC(=O)c2ccc(Cl)cc2)cc1 (centres undefined),0.85
NS(=O)(=O)c1ccc(NNC(=S)NCc2ccc(F)cc2)cc1,1.3
COc1ccc(C2Nc3ccccc3-c3nnc(SC)nc3O2)cc1 (centres undefined),1.5
O=[N+]([O-])c1ccc(C2OCCO2)s1,-0.62
COc1ccc2[nH]c(C(=O)Nc3ccc(Br)c(C)n3)cc2c1,-1.7
CCOc1ccc(N=c2ssc(SC)c2-c2ccccc2)cc1,-0.88
CC(C)c1ccc(C2C(C#N)=C(N)Oc3cc(O)ccc32)cc1 (centres undefined),4.9*
O=C(c1cnc2cc(-c3ccccc3)nn2c1)c1cc(Br)ccc1O,3.3*
Nc1c(-c2ccc(Cl)cc2)cnc2c(-c3ccccc3)cnn12,3.1*
CC(C)(C)NC(=O)Cn1nnc(-c2ccc3c(c2)OCO3)n1,1.4
COc1ccc(Cc2nn3c(Cc4ccccc4)nnc3s2)cc1,-0.44
CN(C(=O)CC#N)c1ccc(F)cc1F,-0.21
Cc1nnc(NC(=O)CCC(=O)O)s1,0.99
COC(=O)C1=C(C)NC2=C(C(=O)CC(c3ccccc3)C2)C1c1ccccc1Br (centres undefined),7.6*
CC12N=NCC1C(=O)N(c1ccc(F)cc1)C2=O (centres undefined),1.9
C=CCNC(=S)NNC(=O)c1sc2nc(C)cc(C)c2c1N,4.2*
O=C(Nc1ccncc1)C1c2ccccc2Oc2ccccc21,-1.1
S=C(NNC(=S)Nc1ccccc1)Nc1ccccc1,14*
SMILES,Dicer inh
CSc1sc(C(=O)NC(C)(C)C)c(-c2ccc(Cl)cc2)c1C#N,-3.2
O=C(O)c1c(-c2ccccc2)c2oc3ccccc3c2[nH]c1=O,4.4*
N#Cc1c(OCC(F)(F)F)ccc(S(=O)(=O)Oc2ccc([N+](=O)[O-])cc2)c1OCC(F)(F)F,-0.54
CC(C)(C)c1cc2nc(C(F)(F)F)cc(Sc3ccc(Cl)cc3)n2n1,-1.4
CCCCOC(=O)C(C)Oc1ccc2c(=O)c(-c3ccccc3)coc2c1 (centres undefined),1.2
Cc1nc(-c2ccccc2)sc1C(=O)NNS(=O)(=O)c1c(C)c(C)c(C)c(C)c1C,1.2
CN1CCN(C(=O)CCC(=O)O)CC1,-0.72
O=c1oc(-c2ccc(Br)cc2)nc2ccccc12,3*
CSC(N)=Nc1ccccc1,1.6
COc1ccc2nc(C)cc(Nc3ccc(Cl)cc3)c2c1,3.1*
CCOC(=O)c1nc2sc3c(c2c(=O)[nH]1)CCCC3,-0.09
N#Cc1ccc(CSc2ccccc2NC2OC(=O)c3ccccc32)cc1 (centres undefined),3.2
C[C@H]1c2cccc(O)c2C(O)=C2C(=O)[C@]3(O)C(O)=C(C(N)=O)C(=O)[C@@H](N(C)C)[C@@H]3[C@@H](O)[C@@H]21,-0.88
NC(N)=NC(N)=Nc1cc(Cl)cc(Cl)c1,-0.42
COc1cccc(C2N3CCCN2CC3)c1OCc1ccccc1 (centres undefined),-0.03
COc1ccc(C(Nc2ccccn2)c2c(O)ccc3ncccc23)cc1 (centres undefined),-0.1
O=C(Nc1ccc(Cl)cc1)c1cc2n(n1)C(C(F)(F)F)CC(c1ccco1)N2 (centres undefined),1.4
COC(=O)C1=C(C)NC2=C(C(=O)CC(c3ccc(OC)c(OC)c3)C2)C1c1ccc(SC)cc1 (centres undefined),1.2
CN(C)c1ccc(C2=Nc3cccc4cccc(c34)N2)cc1,0.75
Cc1nn2c3c(cnc2c1-c1ccc(Cl)cc1)C(=O)CC(C)C3 (centres undefined),-0.51
CCC(C)OC(=O)C1=C(C)NC(=O)CC1c1ccccc1Br (centres undefined),-0.12
Cc1oc2ccc(NS(=O)(=O)c3ccc(Cl)cc3)cc2c1C(=O)O,0.79
Cn1c(COc2ccccc2)n[nH]c1=S,0.41
Cc1cc(N2C(=O)C3C4C=CC(C4)C3C2=O)no1 (centres undefined),3.7*
Clc1ccccc1CSc1nnc2n1CCCN2,0.1
SMILES,Dicer inh
C=C1SC(Nc2ccc(C(=O)OCC)cc2)=NC1(CC)CC,-0.34
Cc1ccc(C(=O)CSc2n[nH]c(-c3ccco3)n2)c(C)c1,-0.59
NS(=O)(=O)c1ccc(NC(=O)C2CCCCC2)cc1,1.4
CC1=C(C(=O)Nc2cccc(C)n2)C(c2cccc(Br)c2)C2=C(CC(C)(C)CC2=O)N1 (centres undefined),4.8*
CCSc1nnc2c(n1)OC(c1ccccc1C)N(C(C)=O)c1ccccc1-2 (centres undefined),1.1
Cc1cc(C)nc(Nc2ccccc2O)n1,2.5
COc1ccc(Cc2nnc(SCc3ccc(C)cc3)o2)cc1,0.03
CN(C)c1ccc(C2CC(=O)C=C(NC3Cc4ccccc4C3)C2)cc1 (centres undefined),4.6*
COc1ccc(C2Nc3ccccc3NC3=C2C(=O)CC(c2cccs2)C3)cc1Br (centres undefined),-0.98
